# Measurements as given in PubChem BioAssay AID720724 (Broad Institute, 2013).
# Results with a measured potency or affinity are listed apart. Unmarked numbers belong to inactive results.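 How the source made its calls: active means signal falls with a fitted half-maximal dose at most twice the top dose, in every run; inconclusive means steady partial drop, poor fit, or runs disagree; inactive means flat, rising or too weak in every run.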
# Assay: inhibitors of control Renilla luciferase reporter, dose response, counter-screen for Shn3 3'UTR targeting project, Clone20-Shn3RL cells, dual-Glo, cherry-pick, set 2 (AID 720724)
# Conditions: renilla luciferase luminescence, 24 h; series mostly up to 35 µM; activity change, negative = inhibition: at the top concentration
row,SMILES,"activity change, negative = inhibition"
1,CCN(CC)Cc1c(O)ccc2c1O/C(=C\C=C\c1ccccc1)C2=O,-25%
2,CC(C)CCOc1cccc(OCC(=O)Nc2ccncc2)c1,-30%
3,OCCCNc1nccc(-c2cc(Nc3cccc(Cl)c3)ncn2)n1,-20%
4,O=C(c1cc(COc2ccc3ncccc3c2)on1)N1CCCCCC1,-12.5%
5,CCSc1nnc(NC(=O)c2nc(S(=O)(=O)Cc3ccc(F)cc3)ncc2Cl)s1,-25%
6,c1ccc(-c2noc(-c3ccc4ccccc4c3)n2)nc1,-20%
7,O=C(Nc1ccc(Cl)cc1)c1cc(S(=O)(=O)N2CCOCC2)cs1,-32.5%
8,CCCCN1CC(COCc2ccccc2)Oc2cccc(Oc3ccc(C(C)C)cc3)c2S1(=O)=O (stereo not drawn),-36.7%
9,COc1ccc(-n2ncc3c(N4CCCCC4)ncnc32)cc1,-12.5%
10,COc1ccccc1N1CCN(c2ncc(C(=O)N3CCN(c4cccc(Cl)c4)CC3)c3ccccc23)CC1,-22.5%
11,CCOC(=O)Cn1c(S(=O)(=O)Cc2ccccc2Cl)nc(-c2ccccc2)c1-c1ccccc1,37.5%
12,Cc1cc(S(=O)(=O)NCc2ccncc2)c(C)cc1Br,25%
13,O=C(CSc1nnc(-c2cccnc2)s1)Nc1ccnc2ccccc12,-22.5%
14,Cc1ccc(C(=O)Nc2cnc3ccccc3c2)cc1,0%
15,CCOC(=O)N1CCN(c2ccc(S(=O)(=O)N(Cc3ccccc3)Cc3ccccc3)cn2)CC1,10%
16,Cc1ccccc1OCCOC(=O)c1cc(S(=O)(=O)N2CCCCC2)ccc1N1CCOCC1,-30%
17,CNc1ccccc1C(C)(C)c1cc(-c2cccc(OC)c2)no1,-40%
18,CCCn1c(C)cc(C(=O)CN2C(=O)c3ccccc3S2(=O)=O)c1C,20%
